Data from the supplement of paper PMC7366291.
Structures can show the parent of a compound that is named as a salt. ± gives the standard deviation or the standard deviation of the averaged measurements.

How the values were obtained:
Conditions in all cases: 25 µM; exposure: 24-48 hpf
[1] = tested on: Danio rerio Tg(wt1b:EGFP) embryo, pronephros; assay: glomerular separation, fold change vs DMSO control; higher = glomeruli further apart (abnormal)
Outline: (§1)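 From 24 to 48 hpf, at 28.5°C, dechorionated Tg(wt1b:EGFP) zebrafish embryos sat in HEPES-buffered E3 with 0.003% PTU carrying 25 μM compound and 0.5% DMSO. Their pronephroi were imaged dorsally in 96-well plates filled with agarose, using 470 nm light and 10 z-slices. A Fiji macro measured distances and angles between 16 reference points that were set manually on maximum projections, and any value more than 2 SD from its feature mean was excluded. Features are expressed as fold change relative to the mean of DMSO-treated embryos imaged on the same day.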

[2] = tested on: Danio rerio Tg(wt1b:EGFP) embryo, pronephros; assay: glomerular width (mean of left and right), fold change vs DMSO control; higher = wider glomerulus
Outline: as §1

[3] = tested on: Danio rerio Tg(wt1b:EGFP) embryo, pronephros; assay: fraction of imaged embryos annotated as normal kidney; higher = less nephrotoxic; extreme values may be limits of the assay
Outline: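 The value given is the share of embryos in each treatment scored as having a normal kidney. To obtain it, dechorionated Tg(wt1b:EGFP) zebrafish embryos were treated from 24 to 48 hpf at 28.5°C with 25 μM compound in 0.5% DMSO, in 5 mM HEPES-buffered E3 with 0.003% PTU. Pronephroi were imaged by widefield fluorescence (470 nm, 10 z-slices), and every embryo was annotated by hand from maximum projections.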

[4] = tested on: Danio rerio Tg(wt1b:EGFP) embryo, pronephros; assay: pronephric angle neck segment to proximal convoluted tubule (mean of left and right), fold change vs DMSO control; higher = larger pronephric angle
Outline: as §1

With `CCN1CCN(C(=O)N[C@@H](C(=O)N[C@@H]2C(=O)N3C(C(=O)O)=C(CSc4nnnn4C)CS[C@H]23)c2ccc(O)cc2)C(=O)C1=O` [Cefoperazone dihydrate] the glomerular separation [1] was 1.2 ± 0.23, the glomerular width [2] was 1.01 ± 0.086 and the “fraction of imaged embryos annotated as normal kidney” value (“fraction of imaged embryos annotated” for short) [3] was 0.909. The “pronephric angle neck segment” value [4] was 1.046 ± 0.0064.

With `N=C(N)NCc1cccc(I)c1` [Iobenguane sulfate] the glomerular separation [1] was 0.901 ± 0.19, the glomerular width [2] was 1.02 ± 0.015 and the “fraction of imaged embryos annotated” value [3] was 1. The “pronephric angle neck segment” value [4] was 1.02 ± 0.035.

With `C[C@]12CCC(=O)C=C1CC[C@@H]1[C@@H]2[C@@H](O)C[C@@]2(C)[C@H]1CC[C@]2(O)C(=O)CO` [Hydrocortisone base] the glomerular separation [1] was 1.25 ± 0.65, the glomerular width [2] was 1.16 ± 0.081 and the “fraction of imaged embryos annotated” value [3] was 0.5. The “pronephric angle neck segment” value [4] was 0.95 ± 0.064.

In the case of `Nc1ccc(C(=O)O)c(O)c1` [4-aminosalicylic acid], the glomerular separation [1] is reported as 0.608 ± 0.17, the glomerular width [2] is reported as 0.9604 ± 0.008 and the “fraction of imaged embryos annotated” value [3] is reported as 0.833. The “pronephric angle neck segment” value [4] was 0.995 ± 0.018.

`CN(CCCCCCCCCCN(C)C(=O)Oc1cccc([N+](C)(C)C)c1)C(=O)Oc1cccc([N+](C)(C)C)c1` [Demecarium bromide] was tested, and the glomerular separation [1] was 1.54 ± 0.77, the glomerular width [2] was 0.923 ± 0.032 and the “fraction of imaged embryos annotated” value [3] was 1. For the same compound, the “pronephric angle neck segment” value [4] was 1.078 ± 0.0073.

`C=CC(N)CCC(=O)O` (stereo not given) [Vigabatrin hydrochloride] was tested, and the glomerular separation [1] was 0.956 ± 0.33, the glomerular width [2] was 1.129 ± 0.0097 and the “fraction of imaged embryos annotated” value [3] was 0.917. For the same compound, the “pronephric angle neck segment” value [4] was 1.05 ± 0.029.

`COc1ccnc(C[S+]([O-])c2nc3cc(OC(F)F)ccc3[nH]2)c1OC` (stereo not given) [Pantoprazole sodium] was tested, and the glomerular separation [1] was 1.04 ± 0.33, the glomerular width [2] was 1.042 ± 0.0056 and the “fraction of imaged embryos annotated” value [3] was 0.833. The “pronephric angle neck segment” value [4] was 1.062 ± 0.0021.

In the case of `COc1c(N2CCNC(C)C2)c(F)cc2c(=O)c(C(=O)O)cn(C3CC3)c12` (stereo not given) [Gatifloxacin], the glomerular separation [1] is reported as 0.71 ± 0.24, the glomerular width [2] is reported as 1.02 ± 0.054 and the “fraction of imaged embryos annotated” value [3] is reported as 0.917. The “pronephric angle neck segment” value [4] was 1 ± 0.04.

`C[C@@H]1C[C@H]2[C@@H]3C[C@H](F)C4=CC(=O)C=C[C@]4(C)[C@@]3(F)[C@@H](O)C[C@]2(C)[C@@]1(O)C(=O)CO` [Flumethasone] was tested, and the glomerular separation [1] was 0.902 ± 0.3, the glomerular width [2] was 1.28 ± 0.012 and the “fraction of imaged embryos annotated” value [3] was 0.417. The “pronephric angle neck segment” value [4] was 0.977 ± 0.049.

In the case of `O=C1CN(/N=C/c2ccc([N+](=O)[O-])o2)C(=O)N1` [Nitrofurantoin], the glomerular separation [1] is reported as 0.915 ± 0.35, the glomerular width [2] is reported as 1.04 ± 0.012 and the “fraction of imaged embryos annotated” value [3] is reported as 0.833. For the same compound, the “pronephric angle neck segment” value [4] was 0.968 ± 0.015.
